# Measured values: article PMC5540273 (PLoS ONE, 2017)
# Assays:
# Settings in all cases: concentration: 1 μM, replicates: in singlicate; n = 1
# EIF2AK1 = tested on: EIF2AK1
# EPHA1 = tested on: EPHA1
# EPHA2 = tested on: EPHA2
# EPHA3 = tested on: EPHA3
# EPHA4 = tested on: EPHA4
# EPHA5 = tested on: EPHA5
# EPHA6 = tested on: EPHA6
# EPHA7 = tested on: EPHA7
# EPHA8 = tested on: EPHA8
# EPHB1 = tested on: EPHB1
# 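Note: KINOMEscan kinase panel screen.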
SMILES,%Inh (EIF2AK1) [%],%Inh (EPHA1) [%],%Inh (EPHA2) [%],%Inh (EPHA3) [%],%Inh (EPHA4) [%],%Inh (EPHA5) [%],%Inh (EPHA6) [%],%Inh (EPHA7) [%],%Inh (EPHA8) [%],%Inh (EPHB1) [%]
COc1cc2c(Nc3cccc(NC(=O)c4ccccc4)c3)ncnc2cc1OCCCN1CCOCC1 [GSK223810],0,7,29,6,6,0,2,3,24,4
Cl.Cn1ccc(-c2cccc(Nc3ccnc4cc(-c5nccs5)ccc34)c2)n1 [GW525701],0,25,0,100,0,0,0,6,7,14
FC(F)(F)c1ccc(-c2cc(-c3c[nH]nc3-c3ccccn3)ccn2)cc1 [GW599550],100,2,0,13,0,0,0,5,9,30
COc1ccc(NC(=O)c2ccc(-c3cc(-c4nnc(C)o4)ccc3C)cc2)cc1 [GW595885],0,8,7,0,7,0,0,0,6,0
Cc1cccc(-c2nc(Nc3ccc4[nH]nnc4c3)c3ccccc3n2)n1 [GW867587],0,0,0,0,0,0,0,0,0,6
Oc1ccc2ncnc(Nc3ccc(OCc4ccccc4)cc3)c2c1 [GI262866],0,11,0,0,6,0,16,3,14,14
CC(C)(C)c1ccc(-n2cnc3c(N)ncnc32)cc1 [SKF-97263],0,14,23,0,27,0,28,8,16,3
CC(C)(C)OC(=O)NC1CCCN(c2cc(-c3ccc4c(N)n[nH]c4c3)nc(N)n2)C1 (stereo not shown) [GSK2286096],4,8,11,0,14,0,9,0,6,10
FC(F)(F)c1cc(Nc2nccc(-c3c(-c4ccc(Cl)cc4)nn4ncccc34)n2)ccc1Cl [GW829351],0,0,0,0,4,0,0,0,3,0
Cn1ccc2ncnc(Nc3ccc(Oc4cccc(Cl)c4)c(Cl)c3)c21,0,0,5,13,0,21,21,94.1,86,15
Cc1ccc(NC(=O)c2cccc(C#N)c2)cc1-c1ccc(C(=O)Nc2ccncc2)cc1 [GSK1398463],7,12,30,13,43,0,34,12,46,22
Cl.c1ccc(Cn2ccc3cc(Nc4ncnc5ccccc45)ccc32)cc1 [GW275568],5,7,1,40,0,0,0,10,20,4
O=C(CCO)NCCn1ccc2ncnc(Nc3ccc(Oc4cccc(C(F)(F)F)c4)c(Cl)c3)c21,0,0,0,0,0,0,0,0,0,0
CCCc1ccc(S(=O)(=O)NC2CCN(c3ccnc(Nc4ccc(OC)cc4)n3)C2)cc1 (stereo not shown) [GSK1379737],0,15,0,0,0,0,12,0,7,0
O=c1cc(N2CCOCC2)nc2n(Cc3cccc(Cl)c3)ccn12 [GSK2296823],7,17,14,82,20,0,19,7,17,8
CSc1nn2c(=O)cc(N3CCOCC3)nc2n1Cc1cccc(Cl)c1Cl [GSK2347225],2,1,11,15,8,1,3,12,15,29
COC(=O)c1cccc(NC(=O)NCCNc2ccnc(Nc3ccc(F)cc3)n2)c1 [GSK1379883],0,5,32,0,7,0,20,3,9,4

SMILES,%Inh (EIF2AK1) [%],%Inh (EPHA1) [%],%Inh (EPHA2) [%],%Inh (EPHA3) [%],%Inh (EPHA4) [%],%Inh (EPHA5) [%],%Inh (EPHA6) [%],%Inh (EPHA7) [%],%Inh (EPHA8) [%],%Inh (EPHB1) [%]
COC(=O)c1c(-c2ccccc2)c2cc(Cl)ccc2c(=O)n1Cc1ccc(S(C)(=O)=O)cc1,10,0,8,6,20,4,34,1,7,6
Nc1n[nH]c2nnc(-c3ccccc3)cc12 [SB-517389],13,9,4,0,14,0,0,8,15,9
C[C@H]1CC[C@@H](C(=O)Nc2ccccc2)CN1c1cc(-c2ccc3c(N)n[nH]c3c2)nc(N)n1 [GSK2283293],10,0,11,0,3,0,15,6,23,22
COc1ccc(Nc2nccc(N3CCC(NC(=O)Nc4ccc5c(c4)OCO5)C3)n2)cc1 (stereo not shown) [GSK1379745],0,8,0,0,11,0,19,7,20,4
Clc1ccc(-c2cc(-c3c[nH]nc3-c3ccccn3)ccn2)cc1 [GW681251],0,0,8,0,2,0,10,0,0,7
Clc1cccc(-c2nc(Nc3ccncc3)c3ccccc3n2)c1 [GW873004],0,100,38,0,5,0,0,15,18,19
O=C(NCCCN1CCCC1=O)c1cnc(NCc2cc(Cl)ccc2Cl)nc1NC1CCNCC1,0,9,2,0,0,2,0,0,0,7
Nc1nc(-c2ccccn2)c(-c2ccnc3ccccc23)s1 [GW548057],0,6,0,15,0,0,6,13,20,5
CCc1nc(-c2cccc(C)c2)c(-c2ccnc(NC(=O)c3ccccc3)c2)s1,15,0,0,4,32,28,45,12,15,14
O=C(c1ccc(-c2cc(-c3c[nH]nc3-c3ccccn3)ccn2)cc1)N1CCCC1 [GW792479],0,56,21,1,13,36,2,9,19,5
CNc1nccc(-c2c(-c3ccc(F)cc3)ncn2C2CCN(C)CC2)n1 [SB-222903],0,0,0,2,1,0,0,0,0,9
Fc1cccc(COc2ccc(Nc3ncnc4nn5ccccc5c34)cc2Cl)c1 [GW689066],0,11,12,0,0,0,9,0,0,4
Fc1cccc(COc2ccc(Nc3ncnc4sc(-c5ccc[nH]5)cc34)cc2Cl)c1 [GW707818],0,0,0,18,0,0,0,0,4,1
Fc1cccc(COc2ccc(Nc3ncnc4cc[nH]c34)cc2Cl)c1,23,2,15,0,18,20,7,4,1,9
Nc1nc(-c2cccnc2)c(-c2ccnc3ccccc23)s1 [GW684083],0,0,21,12,4,0,8,0,9,6
c1ccc(-c2ccc3c(-c4ccnc(Nc5ccc6c(c5)OCCO6)n4)cnn3n2)cc1 [GW818941],0,7,18,0,21,0,12,14,17,18
Cl.Cl.c1ccc(-c2cc3ccncc3cc2OC2CCNCC2)cc1 [GSK1122999],13,11,13,0,9,0,12,5,13,25
